Among the data in PubChem BioAssay (NCATS) are Potency values, retold here.

Test [1] addresses Glutathione peroxidase 1 (Homo sapiens) (UniProt P07203). Description: Primary qHTS Assay for Inhibitors of Recombinant Selenoprotein Glutathione Peroxidase 1 (GPX1) (AID 1845191). Further: nearly all actives have a fitted effect of over 65% in size. The procedure, abridged: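 10 nM GPX1 + cpd, 30 min RT; start w/ 1 mM GSH, 0.5 mM cumene hydroperoxide, 0.5 mM NADPH, 100 nM GR, 0.01% BSA; buffer 50 mM Tris-HCl pH 7.5, 2 mM EDTA, 150 mM NaCl; Fl 340/450, 0 & 15 min.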
In general terms: In qHTS, concentration-response curves come from the screen itself.

The target in test [2] is Phospholipid hydroperoxide glutathione peroxidase GPX4 (Homo sapiens) (UniProt P36969). Description: Primary qHTS Assay for Inhibitors of Recombinant Selenoprotein Glutathione Peroxidase 4 (GPX4) (AID 1845192). Further: nearly all actives have a fitted effect of over 65% in size. The procedure, abridged: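 NADPH consumption, followed by fluorescence at 340/450 nm between 0 and 15 min, reports GPX4 activity via coupled glutathione reductase (100 nM). Enzyme 200 nM was pre-exposed to compound 30 min; 0.5 mM cumene hydroperoxide and 1 mM GSH served as substrates.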

Test [3] deals with Luciferin 4-monooxygenase (Photinus pyralis) (UniProt P08659). Description: Primary firefly luciferase (FLuc) qHTS assay for identification of artifact compounds. (AID 1845220). Further: nearly all actives have a fitted effect of over 60% in size. The procedure, abridged:
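Cell-free, 1536-well qHTS. Buffer pH 7.6 with 0.01% Tween-20 and 0.05% BSA; 10 uM D-luciferin, 10 uM ATP; 10 nM P. pyralis luciferase; luminescence after 5 min.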

Test [4] can be described thus: Primary fluorescence-based thiol-reactive (MSTI) qHTS assay for identification of artifact compounds. (AID 1845221). Further: nearly all actives have a fitted effect of over 65% in size. Further: potency means the concentration at half of the fitted maximal effect. The procedure, abridged:
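Reactivity toward the thiol probe MSTI (4 uM) is scored by fluorescence at Ex/Em 525/598 nm after 1 h at room temperature. Acetyl-MSTI and MSTI define the activity scale.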

Test [5] relates to Nanoluciferase (engineered Oplophorus gracilirostris luciferase). Put plainly: Primary Nanoluciferase (NLuc) qHTS assay for identification of artifact compounds. (AID 1845222). Further: series mostly up to about 54 µM. In outline: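 Compounds are pinned into diluted (1:55) conditioned medium of NLuc-expressing S16 cells and held 15 min at room temperature protected from light. Nano-Glo substrate follows, and luminescence is read 5 min later.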

Test [6] in a line: Primary redox qHTS assay for identification of artifact compounds. (AID 1845223). The procedure, abridged: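 Amplex Red (25 uM) and HRP (250 mU/mL) in HBSS, with compounds for 15 min, then 250 uM DTT for 30 min, room temperature, dark. Fluorescence 525/598 nm read; normalized to DMSO and 10 uM DA3003; Hill fit.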

Values without a mark were called inactive. Results filed as inconclusive are left out. The source made the active and inactive calls. The call rests on the fitted dose curve; in most records, active means well fitted curve in the direction sought with a large enough effect; inconclusive means small, poorly fitted or top-dose-only effect, or another doubt; inactive means no such curve, though single readings can be large; an effect the other way counts as inactive or inconclusive. Where a SMILES comes first, the peptide text is derived from it. [ ]: non-standard residue; d: D form. The star is where a group is joined. ξ: configuration not given here. ξTyr(βOH) = NC(C(=O)O)C(O)c1ccc(O)cc1; PhAc = O=C(Cc1ccccc1)*

Sequence of Phospholipid hydroperoxide glutathione peroxidase GPX4 (Homo sapiens) (P36969 whole entry, looked up): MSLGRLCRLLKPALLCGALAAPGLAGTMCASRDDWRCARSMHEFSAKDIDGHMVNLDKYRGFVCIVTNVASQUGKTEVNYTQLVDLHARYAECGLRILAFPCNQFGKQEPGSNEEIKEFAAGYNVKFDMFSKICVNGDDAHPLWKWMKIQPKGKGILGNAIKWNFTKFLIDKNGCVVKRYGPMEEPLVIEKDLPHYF
Sequence of Glutathione peroxidase 1 (Homo sapiens) (P07203 whole entry, looked up): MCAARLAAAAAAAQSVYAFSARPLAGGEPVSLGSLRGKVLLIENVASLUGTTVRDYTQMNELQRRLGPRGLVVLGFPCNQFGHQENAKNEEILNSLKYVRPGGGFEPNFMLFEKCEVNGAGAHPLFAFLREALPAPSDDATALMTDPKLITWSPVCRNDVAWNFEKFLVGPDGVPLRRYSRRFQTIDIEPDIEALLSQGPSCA

Turning to `O=C(O)/C=C/c1ccc(O[C@@H]2O[C@H](CO)[C@@H](O)[C@H](O)[C@H]2O)cc1`, the Potency result in test [1], in test [2], in test [3], in test [4], in test [5] and in test [6] was “inactive” each time.

For `COc1ccccc1CN[C@H]1CCCN[C@H]1c1ccccc1`, the Potency result in test [1], in test [2], in test [3], in test [4], in test [5] and in test [6] was “inactive” in each case.

`Cc1nnc(-c2ccc3occ(-c4ccc(S(C)=O)cc4)c3c2)o1` (stereo not drawn): the Potency result in test [1], in test [2], in test [3], in test [4], in test [5] and in test [6] was “inactive” each time.

Regarding `CC1=CC[C@@]2(C)CC[C@@](O)(C(C)C)[C@@H]2[C@@H](O)C1`, the Potency result in test [1], in test [2], in test [3], in test [4], in test [5] and in test [6] was “inactive” throughout.

Turning to `CC1(C)CC[C@]2(C(=O)O)CC[C@]3(C)C(=CCC4[C@@]5(C)C[C@@H](O)[C@H](O)[C@](C)(CO)C5CC[C@]43C)[C@@H]2[C@@H]1O` (stereo partly drawn), the Potency entry in test [1], in test [2], in test [3], in test [4], in test [5] and in test [6] was “inactive” throughout.

As to `CCOC(=O)CNC(=O)[C@@H]1CCCN1C(=O)Cc1ccccc1` (PhAc-Pro-Gly-OEt), the Potency entry in test [1], in test [2], in test [3], in test [4], in test [5] and in test [6] was “inactive” each time.

For the compound `O=C(/C=C/c1ccc(O)cc1)OC[C@H]1O[C@@H](O/C(=C\c2ccccc2)C(=O)O)[C@H](O)[C@@H](O)[C@@H]1O`, the Potency result in test [1], in test [2], in test [3], in test [4], in test [5] and in test [6] was “inactive” each time.

For `CC1(C)Oc2ncnc(N)c2N=C1c1ccc(C2CCC(CC(=O)O)CC2)cc1` (stereo not drawn), the Potency entry in test [1], in test [2], in test [3], in test [4], in test [5] and in test [6] was “inactive” in each case.

On to `C=C1CC23CC(=O)C4C(CO)(CO)CCCC4(C)C2CCC1C3` (stereo not drawn), for which the Potency result in test [1], in test [2], in test [3], in test [4], in test [5] and in test [6] was “inactive” each time.

In the case of `C=CC(C)(O)C1CC2C3(C)CCCC(C)(C)C3C(O)C(O)C2(C)O1` (stereo not drawn), the Potency result in test [1], in test [2], in test [3], in test [4], in test [5] and in test [6] was “inactive” throughout.

For the compound `CC(C)c1c(NC(=O)Nc2ccc(Cl)cc2)c(=O)n(-c2ccccc2)n1C`, the Potency result in test [1], in test [2], in test [3], in test [4], in test [5] and in test [6] was “inactive” in each case.

In the case of `COc1cc2c(cc1O)C(c1ccc(O)cc1)C(C)C(C)C2` (stereo not drawn), the Potency entry in test [1], in test [2], in test [3], in test [4], in test [5] and in test [6] was “inactive” each time.

As for `CC(C)C1NC(=O)CNC(=O)C2CCCN2C(=O)C(Cc2c[nH]c3ccccc23)NC(=O)CNC(=O)C(C(O)c2ccc(O)cc2)NC(=O)CNC1=O` (stereo not drawn) (cyclo(G[ξTyr(βOH)]GWPGV); configuration not given here), the Potency entry in test [1], in test [2], in test [3], in test [4], in test [5] and in test [6] was “inactive” throughout.

In the case of `COc1ccc(C2C(C(=O)O)C(C(=O)O)C2c2ccc(OC)cc2O[C@@H]2O[C@H](CO)[C@@H](O)[C@H](O)[C@H]2O)c(O[C@@H]2O[C@H](CO)[C@@H](O)[C@H](O)[C@H]2O)c1` (stereo partly drawn), the Potency entry in test [1], in test [2], in test [3], in test [5] and in test [6] was “inactive” each time. Besides, in test [4], the Potency is 2.81 µM (active).

For the compound `CC(NC(=O)c1ccccc1N)C(=O)O` (stereo not drawn), the Potency entry in test [1], in test [2], in test [3], in test [4], in test [5] and in test [6] was “inactive” each time.

For `CC1CCC2(C(=O)OC3OC(CO)C(O)C(O)C3O)CCC3(C)C(=CCC4C5(C)CCC(O)C(C)(CO)C5CCC43C)C2C1(C)O` (stereo not drawn), the Potency entry in test [1], in test [2], in test [3], in test [4], in test [5] and in test [6] was “inactive” throughout.

With `CC(C)C1NC(=O)CNC(=O)C2CCCN2C(=O)C(Cc2c[nH]c3ccccc23)NC(=O)CNC(=O)C(Cc2ccc(O)cc2)NC(=O)CNC1=O` (stereo not drawn) (cyclo(GVGYGWP); configuration not given here), the Potency result in test [1], in test [2], in test [3], in test [4], in test [5] and in test [6] was “inactive” each time.

`On1ncc(C2CCNCC2)c1-c1cccc(-c2ccccc2)c1`: the Potency result in test [1], in test [2], in test [3], in test [4], in test [5] and in test [6] was “inactive” throughout.

Take `C=C[C@@]1(C)CCC2=C([C@H]1OC(C)=O)[C@H](OC(C)=O)CC1[C@](C)(C(=O)OC)CC[C@H](OC(C)=O)[C@]21C` (stereo partly drawn): the Potency entry in test [1], in test [2], in test [3], in test [4], in test [5] and in test [6] was “inactive” each time.

In the case of `c1cc(-c2cc(C3CCNCC3)[nH]n2)ccn1`, the Potency result in test [1], in test [2], in test [3], in test [4], in test [5] and in test [6] was “inactive” each time.

On to `CN(C)CC(c1ccc(O)cc1)C1(O)CCCCC1` (stereo not drawn), for which the Potency entry in test [1], in test [2], in test [3], in test [4], in test [5] and in test [6] was “inactive” throughout.

Consider `COc1ccc(C(=O)NCc2cc(C(C)C)no2)cc1OC1CCN(C)CC1`, for which the Potency entry in test [1], in test [2], in test [3], in test [4], in test [5] and in test [6] was “inactive” throughout.

For `C=C1C(=O)O[C@@H]2/C=C(\C)CC/C=C(\C(=O)O[C@@H]3O[C@H](CO)[C@@H](O)[C@H](O)[C@H]3O)CC[C@@H]12`, the Potency result in test [1], in test [2], in test [3], in test [5] and in test [6] was “inactive” each time. The Potency in test [4] is 4.12 µM (active).
